The campaign covered roughly 5,500 compounds. About 2,000 (36%) were called active. Not shown: some 18% with an inconclusive outcome. Rule as the data show it: active = normalized growth mostly below about 0.91 (no sharp cut-off); inconclusive = no clear call, values can overlap the other calls; inactive = mostly above about 0.92. The list shows a part of the results.
Assay: chemical genetic growth profiling, strain panel (AID 1159580);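 also: tested at 20 µM; growth read once vehicle control cultures reached saturation at 30 °C; 1 = growth at the plate median or of vehicle wells; lower values mean less growth of the strain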
Conditions: S. cerevisiae deletion strains, growth OD

Measured: normalized growth

CC1/C(=N\O)C[C@@H]2C[C@H]1C2(C)C (some centres undefined)
inactive: locus YAL013W, strain DEP1, hits give low values 1.01 | locus YBR021W, strain FUR4, hits give low values 1.01 | locus YBR229C, strain ROT2, hits give low values 1.01 | locus YCL029C, strain bik1, hits give low values 0.994 | locus YDL035C, strain GPR1, hits give low values 0.993 | locus YDL074C, strain BRE1, hits give low values 1.04 | locus YDL101C, strain DUN1, hits give low values 1.02 | locus YDL134C, strain PPH21, hits give low values 1.01 | locus YDL185W, strain tfp1, hits give low values 1.02 | locus YDL192W, strain arf1, hits give low values 1.03 | locus YDR101C, strain arx1, hits give low values 0.981 | locus YDR162C, strain NBP2, hits give low values 1.02 | locus YDR318W, strain mcm21, hits give low values 1.04 | locus YDR388W, hits give low values 1.02 | locus YDR502C, strain sam2, hits give low values 1.02 | locus YER110C, hits give low values 1.01 | locus YER155C, strain BEM2, hits give low values 1.01 | locus YER167W, strain BCK2, hits give low values 1.01 | locus YGL078C, strain dbp3, hits give low values 1.02 | locus YGL086W, strain mad1, hits give low values 0.999 | locus YGL248W, strain PDE1, hits give low values 1.03 | locus YGR078C, strain PAC10, hits give low values 1.03 | locus YGR135W, strain pre9, hits give low values 1.04 | locus YGR252W, strain gcn5, hits give low values 1.01 | locus YHR030C, strain SLT2, hits give low values 1.03 | locus YHR079C, strain IRE1 (second series), hits give low values 1.03 | locus YHR079C, strain IRE1, hits give low values 1.04 | locus YHR094C, strain hxt1, hits give low values 1.01 | locus YHR129C, strain ARP1, hits give low values 1.01 | locus YHR200W, strain rpn10, hits give low values 1.03 | locus YIL066C, strain RNR3, hits give low values 1.01 | locus YIL073C, strain SPO22, hits give low values 1.05 | locus YIL125W, strain kgd1, hits give low values 1.02 | locus YIR030C, strain dcg1, hits give low values 1.02 | locus YJL095W, strain BCK1, hits give low values 1.04 | locus YJL134W, strain LCB3, hits give low values 1.02 | locus YJL168C, strain set2, hits give low values 1.01 | locus YJL187C, strain SWE1 (second series), hits give low values 1.03 | locus YJR043C, strain POL32, hits give low values 0.994 | locus YJR066W, strain TOR1, hits give low values 0.95 | locus YJR075W, strain HOC1, hits give low values 1.03 | locus YKL009W, strain mrt4, hits give low values 0.995 | locus YKL068W, hits give low values 1.02 | locus YKL085W, strain MDH1 (second series), hits give low values 1.02 | locus YKL085W, strain MDH1, hits give low values 1.02 | locus YKL190W, strain CNB1, hits give low values 1.01 | locus YKR001C, strain vps1, hits give low values 1.05 | locus YLR039C, strain RIC1, hits give low values 1.09 | locus YLR058C, strain SHM2, hits give low values 1.02 | locus YLR102C, strain apc9, hits give low values 1.05 | locus YLR113W, strain HOG1, hits give low values 1.05 | locus YLR262C, strain YPT6, hits give low values 1.1 | locus YLR268W, strain sec22, hits give low values 1.02 | locus YLR371W, strain rom2, hits give low values 1.04 | locus YLR418C, strain cdc73, hits give low values 1.06 | locus YML016C, strain PPZ1, hits give low values 1.02 | locus YML032C, strain rad52, hits give low values 1.02 | locus YML124C, strain tub3, hits give low values 1.01 | locus YMR078C, strain ctf18, hits give low values 1.03 | locus YMR223W, strain ubp8, hits give low values 1.02 | locus YMR307W, strain GAS1, hits give low values 1.06 | locus YNL067W, strain RPL9B, hits give low values 1.02 | locus YNL183C, strain NPR1, hits give low values 0.951 | locus YNL233W, strain BNI4, hits give low values 1.03 | locus YNL250W, strain rad50, hits give low values 1.05 | locus YNL271C, strain bni1, hits give low values 1.02 | locus YNL298W, strain CLA4, hits give low values 1.02 | locus YNL307C, strain MCK1, hits give low values 1.01 | locus YNR052C, strain pop2, hits give low values 1.03 | locus YOL012C, strain htz1 1.25 | locus YOL147C, strain pex11, hits give low values 1.01 | locus YOR061W, strain CKA2, hits give low values 1.02 | locus YOR069W, strain VPS5, hits give low values 1.01 | locus YOR136W, strain idh2, hits give low values 1 | locus YOR144C, strain elg1, hits give low values 1.01 | locus YOR184W, strain ser1, hits give low values 0.926 | locus YOR231W, strain MKK1, hits give low values 1.02 | locus YOR316C, strain cot1, hits give low values 1.03 | locus YPL256C, strain CLN2, hits give low values 1.05 | locus YPR119W, strain clb2, hits give low values 1.03 | locus YPR141C, strain kar3, hits give low values 1.02 | locus YPR163C, strain tif3, hits give low values 1.03 | locus YPR167C, strain met16, hits give low values 1.03 | strain wtn01, hits give low values 0.995

— PubChem BioAssay AID1159580 (chemical genetic matrix, 2015)
